High-throughput results from PubChem.
An excerpt weighted towards active compounds, which were near 3% of everything screened.
Nrf2 block: Nrf2 pathway inhibition | 2.1% of 360,000 active | Potency, µM (highest dose often 46 µM), for the others: at the highest dose activity change, negative = inhibition, hits mostly inhibitors | AID 504444 | A549 ARE-Fluc reporter, luciferase luminescence, 18-24 h; also: % is scaled to controls: 0 for no effect and ±100 for the full control effect; nearly all actives have a fitted effect of over 60% in size
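Reporter: ARE-Fluc in A549. Exposure: 18-24 h, 37 °C, 5% CO2, 5% FBS OPTI-MEM. Readouts: fluorescent cytotoxicity (CellTiter-Fluor), then luminescent Nrf2 signal after BugLite.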
TrxR1 substrate: is turned over as a substrate by rat TrxR1; 0.01% of 390,000 active; Potency, µM (doses to about 114 µM), for inactives: at the highest dose activity change, negative = substrate turnover; O89049; purified TrxR1 substrate turnover, NADPH consumption readout; also: % is scaled to controls: 0 for no effect and ±100 for the full control effect; nearly all actives have a fitted effect of over 50% in size
Target sequence (O89049 whole entry, looked up): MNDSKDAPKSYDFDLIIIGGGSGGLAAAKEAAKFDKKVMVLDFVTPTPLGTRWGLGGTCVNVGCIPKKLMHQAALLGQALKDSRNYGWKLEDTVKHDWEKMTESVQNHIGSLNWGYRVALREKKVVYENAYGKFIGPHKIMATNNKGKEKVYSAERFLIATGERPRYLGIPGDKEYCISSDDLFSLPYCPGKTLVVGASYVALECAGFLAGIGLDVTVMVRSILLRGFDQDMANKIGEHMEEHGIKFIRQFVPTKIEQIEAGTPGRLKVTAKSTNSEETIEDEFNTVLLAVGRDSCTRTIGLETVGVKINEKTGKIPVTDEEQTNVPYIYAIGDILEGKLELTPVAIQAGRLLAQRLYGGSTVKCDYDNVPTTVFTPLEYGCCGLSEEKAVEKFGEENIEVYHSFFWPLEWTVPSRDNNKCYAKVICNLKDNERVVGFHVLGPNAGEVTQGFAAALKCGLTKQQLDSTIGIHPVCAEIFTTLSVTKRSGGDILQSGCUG
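Rat TrxR1, dispensed at 90 nM, was prereduced with 400 uM NADPH (final) for 5 min at ~22 deg C, then incubated with compound 15 min before 400 uM selenite. A first-read NADPH fluorescence drop versus no-compound background flagged substrates.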
rTrxR1 inhibitor: inhibitors of rat thioredoxin reductase 1; 1% of 390,000 active; O89049; AID 588453; Potency, µM (highest dose often 114 µM), without a hit: at the top dose activity change, negative = inhibition, usual class: inhibitors; recombinant rTrxR1, NADPH fluorescence consumption, selenite substrate; also: % is scaled to controls: 0 for no effect and ±100 for the full control effect; nearly all actives have a fitted effect of over 65% in size
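Rat TrxR1 (90 nM in the dispensed reagent) was pre-reduced with 400 uM NADPH for 5 min at room temperature, then incubated with compound for 15 min. After 400 uM selenite was added, NADPH fluorescence (Ex 340/Em 450 nm) was followed for 8 min.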
A549 viability: A549 cytotoxicity, counter-screen for Nrf2 inhibitors; A549 ARE-Fluc cells, CellTiter-Fluor viability, 18-24 h; Potency, µM (doses to about 46 µM), for inactives: top-dose activity change, negative = cytotoxicity, usual class: inhibitors; 0.16% of 390,000 active; also: % is scaled to controls: 0 for no effect and ±100 for the full control effect
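Cytotoxicity counterscreen: CellTiter-Fluor fluorescence was measured in A549 ARE_Fluc cells after 18-24 h of compound exposure in a concentration series. The subsequent BugLite luminescent read reports ARE-luciferase activity.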
Nrf2 ARE act: activators of Nrf2 (ARE) signaling; AID 624171; Potency, µM (titrated, usually from 46.1 µM), for inactives: at the highest dose activation, most hits filed as activators; 0.31% of 410,000 active; AREc32 ARE-luciferase reporter (MCF7-derived line), luminescence, 24 h; also: % of control where 0% means no effect; nearly all actives have a fitted effect of over 65% in size
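Cells of the AREc32 ARE-luciferase line are plated in OPTI-MEM containing 5% FBS and left overnight at 37 deg C. Compounds are pinned in, incubation continues 24 hr, and firefly luciferase signal is then measured.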
GALK inh: galactokinase (human) inhibition | P51570 | Purified GALK, Kinase-Glo residual ATP luminescence | Potency, µM (doses to about 57.5 µM), for inactives: at the highest dose activity change, negative = inhibition, usual class: inhibitors | 0.007% of 270,000 active; also: % is scaled to controls: 0 for no effect and ±100 for the full control effect
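Luminescence from leftover ATP (Ultra-Glo luciferase/luciferin) served as read-out after a 1 h room-temperature reaction of 5 nM GALK with 35 uM ATP and 100 uM galactose.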
The depositor's hits bear a star; ? = inconclusive; / = no result given; [ ] = another dose, or the depositor's remark. Calls follow the shape of the dose curve; as a rule, active = well fitted curve in the direction sought with a large enough effect; inconclusive = small, poorly fitted or top-dose-only effect, or another doubt; inactive = no such curve, though single readings can be large; an effect the other way counts as inactive or inconclusive. Potency is read from the fitted curve at half-maximal effect.

SMILES	Nrf2 block	TrxR1 substrate	rTrxR1 inhibitor	A549 viability	Nrf2 ARE act	GALK inh
CCn1cc([N+](=O)[O-])c(C(=O)Nc2nc(-c3ccc(C)cc3)c(C)s2)n1	-10.8%	3.2%	7.2%	-2.1%	?	-0.1%
COC(=O)c1scc(C)c1NC(=O)C(Cl)c1ccccc1 (centres undefined)	3.5%	-0.6%	3.6%	2.3%	12.6µM*	8.1%
Cc1ccc(-c2nc(CS(=O)CC(=O)NC3CCC(C)CC3)c(C)o2)cc1 (centres undefined)	-8.9%	21.6%[57.1 µM]	15.8µM*	?	7.3%	2.1%
Cc1ccn2c(Nc3ccc4c(c3)OCCO4)c(-c3cccs3)nc2c1	5.9%	28.3%	-2.2%	-7.5%	12.4%	/
Cn1cc2ccc(-c3ccc4ncnc(NCc5cccs5)c4c3)cc2n1	?	/	/	-3.5%	/	/
O=C(C=Cc1cccc(Cl)c1)c1ccccc1	?	-14.9%	39.8µM*	1.8%	-0.1%	/
COc1ccc(C2Nc3ccccc3C(=O)N2CCO)cc1COc1ccc(NC(C)=O)cc1 (centres undefined)	-11.3%	/	/	-9.5%	/	/
COc1cc(-c2nc(C(=O)NC3CCCCC3)cc3c2[nH]c2ccccc23)cc(OC)c1OC	9.2µM*	23.9%	20.3%	-7.5%	5.7%	/
Cc1ccc(C2Nc3cccc4cccc(c34)N2)s1	-1.2%	-7.7%	22.4µM*	?	5.3%	0.3%
Cc1ccc(S(=O)(=O)c2nc(-c3ccccc3F)oc2NCc2ccccc2)cc1	-3.6%	57.4%	85.6%	17.6%	-1.0%	/
CCCCn1nnc(NC(=S)NC(=O)c2ccc(OCC)c([N+](=O)[O-])c2)n1	6.1%	3.6%	79.4µM*	-10.5%	0.1%	-4.2%
NC(=O)CN1C(=O)/C(=c2\sc3nc(=O)c(Cc4ccccc4)nn3c2=O)c2ccccc21	-13.3%	3.0%	17.8µM*	-6.3%	0.1%	-2.0%
FC(F)(F)c1cccc(Cc2noc(CN3CCC(c4ccncc4)CC3)n2)c1	18.4µM*	-1.3%	8.1%	-1.9%	2.9%	-0.7%
Cc1cccc(Cn2ncc3c4sc(C)cc4n(C)c3c2=O)c1	-14.5%	/	/	-3.1%	/	/
CCC(=O)Nc1cccc(-c2cn3c(C)csc3n2)c1	/	-5.8%[57.1 µM]	7.8%[57.1 µM]	1.2%	-0.3%	/
CS(=O)(=O)c1ncc(Cl)c(C(=O)N(Cc2ccc(Cl)cc2)Cc2ccco2)n1	23.1µM*	12.4%	0.708µM*	?	-4.3%	/
Cc1c(C)n(Cc2ccc(F)cc2)c2ccc(C(=O)NCCN3CCOCC3)cc12	-17.6%	-1.0%	-7.5%	-13.8%	0.6%	-0.6%
COc1ccc(CNC(=O)c2ccc3ccccc3n2)cc1OC	13µM*	-2.3%	12.9%[57.1 µM]	-15.8%	2.6%	0.3%
CN(C)CCCN(C(=O)CCOc1ccccc1)c1nc2c(F)cccc2s1	?	17.8%[57.1 µM]	0.447µM*	?	-3.6%	-1.2%
Cc1ccc2nc(/C(C#N)=C\c3ccc(N4CCOCC4)o3)[nH]c2c1	?	5.2%	12.6µM*	?	6.1%	0.3%
CCc1ccc(CNC(=O)CN2C(=O)CSc3ccc(S(=O)(=O)N4CCOCC4)cc32)cc1	/	-4.8%[57.1 µM]	0.3%[57.1 µM]	2.8%	3.9%	/
Cc1oc(-c2ccccc2)nc1CS(=O)CC(=O)NC1CCCCCC1 (centres undefined)	10.2%	-15.5%	31.6µM*	2.8%	0.0%	1.9%
FC(F)(F)c1ccc(C2Nc3cccc4cccc(c34)N2)cc1	1.6%	-6.0%	28.2µM*	-1.1%	7.4%[9.22 µM]	15.4%
Cc1ccc2c(=O)cc(C(=O)Nc3c(C)cccc3C)oc2c1	-7.0%	5.3%	1.3%	-9.5%	-0.7%	/
Cc1ccc(CNC(=O)CCS(=O)(=O)c2ccc(Br)s2)o1	/	7.3%	8.91µM*	-2.5%	2.7%	-1.8%
SMILES	Nrf2 block	TrxR1 substrate	rTrxR1 inhibitor	A549 viability	Nrf2 ARE act	GALK inh
Cc1nn(-c2ccc(N3CCOCC3)nn2)c(C)c1CCC(=O)Nc1ccc(F)cc1F	?	7.3%[57.1 µM]	15.0%[57.1 µM]	9.2%	-0.2%	/
O=C(Cn1c(-c2cccs2)cc2ccccc21)N1CCN(c2ccc(Cl)cc2)CC1	10.1%	51.4%	44.9%	17.5%	0.1%	/
CC(=O)N1c2c(cc(Br)cc2S(=O)(=O)N2CCN(c3cc(C)ccc3C)CC2)CC1C (centres undefined)	-10.3%[9.27 µM]	6.2%[2.29 µM]	24.7%	8.6%	0.0%	/
Oc1c(C(Nc2ccccn2)c2cccnc2)cc(Cl)c2cccnc12 (centres undefined)	?	-7.5%	12.6µM*	-5.2%	2.0%	3.0%
N#Cc1c(Cl)cccc1Oc1ccc([S+](=O)([O-])N2CCN([S+](=O)([O-])c3c(F)cccc3F)CC2)cc1	3.6%	/	/	0.8%	/	/
CC1(C)CC(=O)C=C(OC(=O)c2ccc(Cl)cc2)C1	-8.2%	7.9%[57.1 µM]	4.47µM*	0.6%	0.3%	-1.9%
COc1cc(C2Nc3cccc4cccc(c34)N2)cc(OC)c1O	?	10.6%	15.8µM*	?	-0.6%	-2.5%
CCC1=C[C@@H]2CN(C1)Cc1c([nH]c3ccccc13)[C@@](C(=O)OC)(c1cc3c(cc1OC)N(C)[C@H]1[C@@](O)(C(=O)OC)[C@H](OC(C)=O)[C@]4(CC)C=CCN5CC[C@]31[C@@H]54)C2	/	3.6%	28.2µM*	/	/	/
COc1ccc(C(=O)NC(=S)N(Cc2ccccc2)Cc2ccccc2)cc1	18.4µM*	-2.5%	9.3%	-23.2%	5.4%	-1.9%
COc1cccc(/C=N/N2C(=O)CSC2=S)c1O	-12.8%	-12.8%	17.8µM*	-2.9%	7.5%	/
O=C(CSc1ccc(Cl)cc1)N/N=C/c1ccc([N+](=O)[O-])o1	23.1µM*	7.2%	?	?	5.1%	-4.6%
Cc1c(-c2nsc(NC(=O)c3cccs3)n2)nnn1-c1ccc(F)cc1	?	8.8%[57.1 µM]	29.2%[57.1 µM]	-1.1%	3.6%	/
C[n+]1ccccc1/C=C1\Sc2ccccc2N1CCO	16.4µM*	-5.6%[57.1 µM]	2.6%[57.1 µM]	-19.8%	4.2%	-0.9%
CCOC(=O)c1ccc(NC2SC(=O)N(Cc3cccc(C(=O)O)c3)C2=O)cc1 (centres undefined)	10.6%	-4.6%	79.4µM*	4.0%	4.0%	/
CC(C)(CNc1ccc(S(=O)(=O)C(F)(F)F)cc1[N+](=O)[O-])N1CCOCC1	23.1µM*	-9.2%	-4.8%	1.5%	-0.8%	0.6%
COc1ccc(-c2nc(N3CCN(S(=O)(=O)c4ccc(C)cc4)CC3)c3ccccc3n2)cc1	?	5.9%	29.4%	-0.6%	/	/
CC(=O)CCc1oc2ccc(NC(C)=O)cc2c1-c1ccc(C)o1	-18.8%	3.3%	20µM*	-13.5%	2.9%	1.0%
CCOc1ccc(-c2nnc(N3CCCCC3)c3ccccc23)cc1	25.9µM*	-3.4%	?	-28.2%	-0.7%	2.9%
COCCNc1nc2c(c(=O)n(C)c(=O)n2C)n1Cc1cccc(C)c1	?	8.2%	21.9%	-6.4%	0.1%	9.8%
COc1ccc(-c2nc3scc(CCNS(=O)(=O)c4ccc5c(c4)OCCO5)n3n2)cc1OC	/	-7.1%[57.1 µM]	-4.9%[57.1 µM]	-13.8%	6.5%	/
O=C(NCc1ccc2c(c1)CCN2C(=O)c1ccncc1)c1cccc(F)c1	/	-16.1%[57.1 µM]	-19.8%[57.1 µM]	0.7%	-0.9%	/
